Assay outcomes (PubChem)
HT1080-NT tox – kills 2HG-producing HT-1080-NT fibrosarcoma cells; AID 686970; 360,000 tested, 1.6% active; Potency, µM (titrated, usually from 46.1 µM), for inactives: at the top dose activity, negative = less viability, most hits filed as cytotoxic; HT-1080-NT fibrosarcoma viability, CellTiter-Glo ATP luminescence, 48 h;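 note: NT is the 2HG producing partner of a matched IDH1 knockdown line; 0% = DMSO-treated cells and -100% = media-only wells without cells; nearly all actives have a fitted effect of over 55% in size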
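Viability by CellTiter-Glo luminescence after 48 h compound exposure at 37C of HT-1080-NT cells (750/well, RPMI, 5% FBS). % activity scaled between DMSO wells and medium-only wells, then curve-fitted and categorized by curve class.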
DT40 TDP1 no CPT – qHTS for Inhibitors of human tyrosyl-DNA phosphodiesterase 1 (TDP1): qHTS in cells in absence of CPT; 420,000 tested, 15% active; Potency, µM (titrated, usually from 46.2 µM), inactives show at the highest dose activity change, negative = growth inhibition, usual class: inhibitors; AID 686978, 2013; DT40 Tdp1-/- hTDP1 cells, no CPT, ATP luminescence, 48 h; note: nearly all actives have a fitted effect of over 55% in size
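Camptothecin absent (DMSO only). Human TDP1-complemented DT40 knockout cells, 400 cells/well, 37 °C for minimum 48 hr; ATP measured via CellTiter-Glo, 30 min dark incubation, luminescence.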
KB-V1 MDR tox – KB-V1 MDR subline cytotoxicity; Potency, µM (top dose mostly 46.1 µM), most hits filed as cytotoxic; 400,000 tested, 3.4% active; KB-V1 MDR cells viability, CellTiter-Glo, 72 h; AID 1347076; note: nearly all actives have a fitted effect of over 60% in size
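In this primary screen, KB-V1 cells overexpressing P-gp are incubated with library compounds (lowest to highest concentration) for 72 h at 37 degrees C before a luminescent ATP viability read.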
HT1080 IDH1KD tx – HT-1080 IDH1 knockdown cell toxicity (counter line) | Potency, µM (titrated, usually from 46.1 µM), without a hit: at the top dose activity, negative = toxicity, actives largely listed as cytotoxic | 360,000 tested, 2% active | HT-1080 IDH1 knockdown viability, ATP luminescence, 48 h;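 note: 0% = DMSO wells and -100% = cell-free medium wells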
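Cytotoxicity counter-line: IDH1KD HT-1080, 48 h, CellTiter-Glo. Curves classed by r2, magnitude and activity.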
TDP1 cell CPT – growth inhibition of DT40 Tdp1-/-;hTDP1 cells with camptothecin (screen for TDP1 inhibitors). chicken DT40 Tdp1-/-;hTDP1 cells + 20 nM CPT, ATP luminescence, 48 h. Potency, µM (highest dose often 46.2 µM), inactives show top-dose activity change, negative = growth inhibition, actives largely listed as inhibitors. 420,000 tested, 12% active; note: nearly all actives have a fitted effect of over 55% in size
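Chicken DT40 Tdp1-/- cells stably complemented with human TDP1 were seeded at 400 cells/well in medium containing 20 nM camptothecin, exposed to pin-transferred compounds, and grown at 37 °C for at least 48 hr. Viability was read as ATP luminescence.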
KB-3-1 cytotox – kills parental KB-3-1 adenocarcinoma cells | KB-3-1 viability, CellTiter-Glo ATP luminescence, 72 h | Potency, µM (series often up to 46.1 µM), hits mostly cytotoxic | 400,000 tested, 1.4% active | AID 1347075; note: nearly all actives have a fitted effect of over 60% in size
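Parental KB-3-1 viability, qHTS format: 72 h compound exposure, 37 °C; CellTiter-Glo; media-only wells and DMSO plates as controls; concentration-effect fits on corrected data.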
The depositor's hits bear a star; i = inactive; ? = inconclusive; · = no result shown; [ ] = another dose, or the depositor's remark. This is a sample that favours compounds with a hit; in the whole collection about 19% have one here. Calls come from the whole dose curve; as a rule, active = well fitted curve in the direction sought with a large enough effect; inconclusive = small, poorly fitted or top-dose-only effect, or another doubt; inactive = no such curve, though single readings can be large; an effect the other way counts as inactive or inconclusive. Unless noted, % is set by controls: 0 for no effect and ±100 for the full control effect; potency is the fitted concentration of half-maximal effect.

SMILES	HT1080-NT tox	DT40 TDP1 no CPT	KB-V1 MDR tox	HT1080 IDH1KD tx	TDP1 cell CPT	KB-3-1 cytotox
CCCCCn1c(=S)[nH]c2cc(C(=O)N3CCN(C(=O)OCC)CC3)ccc2c1=O	6%	?	?	15%	-23%	i
Cc1ccc(C#CC[N+]2(CC#Cc3ccc(C)cc3)CCCCC2)cc1	21µM*	0.029µM*	i	15µM*	0.46µM*	?
CCOC(=O)c1c(NC(=O)Cc2ccccc2)sc2c1CCN(C)C2	0%	13µM*	i	-15%	?	i
CSc1ccc(S(=O)(=O)NCCOc2ccccc2C)cc1	?	?	?	-12%	26µM*	i
Cc1ccc(/C(N)=N/OC(=O)c2cccc(Cn3cc(C(F)(F)F)ccc3=O)c2)cc1	?	18µM*	?	?	?	i
CC(C)C(NC(=O)c1cccs1)c1nnc(SCC(=O)Nc2nccs2)n1C (configuration not stated)	14%[9.24 µM]	-12%	i	4%	-15%	i
O=C(Cn1nnc(-c2ccc(F)cc2)n1)Nc1cccc(S(=O)(=O)N2CCCC2)c1	-25%	?	i	-15%	21µM*	?
COc1ccc(NC(C)=O)cc1NC(=O)CSc1nc2ncccc2[nH]1	15%	18µM*	i	18%	13µM*	i
CCOc1nc(SCCOc2ccc(C)cc2)nc(N(C)C)n1	4%	?	i	16%	-25%	i
CCN(CC)S(=O)(=O)c1ccc(N2CCOCC2)c(NC(=O)c2cc(-c3ccccn3)nc3ccccc23)c1	?	9.2µM*	?	-17%	13µM*	i
O=C(CCCN1C(=O)/C(=C/c2ccccc2Cl)SC1=S)NNC(=O)c1ccncc1	-6%	?	i	-10%	?	?
Cc1ccc(C(=O)O)cc1N=Cc1cc(Br)cc(Br)c1O	-22%	?	?	?	-16%	i
Brc1ccccc1-c1nnc(CSc2nncn2-c2ccccc2)o1	-2%	-29%	i	1%	-14%	i
O=C(c1ccc(CS(=O)(=O)c2ccc(Br)cc2)o1)N1CCN(c2ccccn2)CC1	0%	?	i	3%	-25%	i
Clc1ccc(Nc2c(-c3ccccc3Cl)nc3ccc(Cl)cn23)cc1	·	26µM*	i	·	?	i
Cc1ccccc1-c1nc(CS(=O)(=O)CC(=O)Nc2cc(F)ccc2F)c(C)o1	?	21µM*	i	-11%	?	i
CCOc1cc(NC(=S)NCC2CCCO2)c(OCC)cc1NC(=O)C1CC1 (configuration not stated)	11%	4.6µM*	?	-4%	-3%	i
COc1cc(/C=C2\N=C(c3ccccc3)NNC2=O)cc(OC)c1OC	4.6µM*	4.6µM*	4.1µM*	3.3µM*	5.2µM*	4.6µM*
NC(=O)c1cc(S(=O)(=O)N2CCCC2)ccc1OCCOc1ccccc1F	2%	-3%	i	-7%	-4%	i
COc1ccc(CN2CCC2(C)C(=O)Nc2cccc(NS(C)(=O)=O)c2)c2ccccc12 (configuration not stated)	?	?	2.9µM*	?	?	?
Cc1nnc(SCCn2c(N(C)Cc3ccccc3)nc3c2c(=O)n(C)c(=O)n3C)s1	8%	11µM*	i	3%	?	i
O=C(Nc1ccccc1)Nc1cccc(Cl)c1	?	11µM*	i	?	14µM*	i
C=CC[C@@H](CC(=O)N(CCO)Cc1ccccc1)C(=O)N[C@H](COC(=O)[C@@H](CC=C)CC(=O)OC(C)(C)C)C(C)(C)C	-4%	?	i	-18%	?	i
CC(=O)Nc1ccc(NC(=O)C(C)OC(=O)/C=C/c2cn(-c3ccccc3)nc2-c2cccnc2)cc1 (configuration not stated)	?	21µM*	?	?	?	?
CC(Oc1ccccc1)C(=O)N[C@@H]1C(=O)N2C(C(=O)OCC3CCCCC3)C(C)(C)S[C@H]12 (some centres not stated)	·	-11%	?	·	-7%	i
SMILES	HT1080-NT tox	DT40 TDP1 no CPT	KB-V1 MDR tox	HT1080 IDH1KD tx	TDP1 cell CPT	KB-3-1 cytotox
CCOc1ccccc1NC(=O)Cn1nc(N2CCN(c3ccccc3)CC2)ccc1=O	·	18µM*	i	·	?	i
CCOC(=O)N1CCN(C(=O)CCN2C(=O)/C(=C\c3ccccc3OC)SC2=S)CC1	4%	23µM*	·	12%	23µM*	·
CCN(CC)S(=O)(=O)c1ccc(NC(=O)CCNC(=O)c2ccccc2)cc1	-3%	?	i	-3%	-5%	i
CCC(C)NC(=O)c1ccc2c(c1)N(Cc1ccccc1)C(=O)CS2 (configuration not stated)	-4%	?	i	-4%	?	i
Cc1c2cccn2cc[n+]1C	6%	1%	i	1%	-1%	i
CCOc1ccc(N2C(=O)CN(CC(=O)OC)C2=S)cc1	2%	4%	i	-8%	10%	i
COc1ccc2c(c1OC)c(=O)n1c3ccc(OC(C)C(=O)NCCN4CCOCC4)cc3c3ccnc2c31 (configuration not stated)	-4%	23µM*	i	-4%	16µM*	i
COc1ccc([C@H]2CC(=O)C=C(c3cccc(OC(F)(F)F)c3)C2)cc1	17%	?	i	2%	23µM*	i
COc1ccc2oc(-c3ccc(NC(=O)c4ccc(N5CCOCC5)c([N+](=O)[O-])c4)cc3)nc2c1	4%	2.1µM*	?	6%	?	i
O=C(NC1CCCCC1)C(C1CC1)n1c(=O)c(-c2ccccc2)nc2ccccc21 (configuration not stated)	-26%	16µM*	?	?	?	i
COCCN(C(=O)C(F)(F)F)C(C(=O)NC1CCCCC1)c1ccco1 (configuration not stated)	16%	?	i	2%	-25%	i
Cc1ccccc1C(=O)N1CCC(c2nc3ccccc3s2)CC1	·	?	?	·	?	i
N#CCCOC1(C#CCN2CCCC2)CCCCC1	-27%	?	i	?	-9%	i
